# From PubChem BioAssay (NCATS)
# Inconclusive results are not listed. A call without a number means that no potency is given here. Activity calls are given as the source filed them. Calls come from the whole dose curve; as a rule, active = well fitted cell-killing curve with a large enough effect; inconclusive = small, poorly fitted or top-dose-only effect, or effect the other way; inactive = flat fitted curve, though single readings scatter.
# System: CAOV3
# Assay: Primary qHTS to identify gynecologic anti-cancer compounds using libraries of approved drugs and bioactive compounds (AID 1345084); note: nearly all actives have a fitted effect of over 55% in size
# Conditions: Gynecologic cancer cell panel viability, ATPlite luminescence, 48 h; series mostly up to 57.5 µM
# From the text: National Center for Advancing Translational Sciences [NCATS] Assay Overview: Chemotherapeutic drug responses vary from cancer to cancer and from patient to patient. These variations could be caused by a number of factors including patient genomic background, tumor mutations, tumor heterogeneity, and aspects of drug treatment. Chemotherapeutic drug resistance is also a common issue and can lead to ineffective treatment and patient death. Here we have profiled the cell killing effects of thousands of compounds to characterize the responses in three gynecological cancers, identify cancer-selective compounds, and understand the diversity of responses to these compounds from pan-cancer suppressors to single cell line selective compounds. In this assay, we screened a 7,914 compound drug library that included approved drug and bioactive compounds in six ovarian, three cervical, and […] placental cancer cell lines using the ATPlite assay for cell viability. […] The cervical cancer cell lines included HeLa, Ca Ski, and C-33 A. The placental cancer cell lines included JEG-3. HEK 293T cells were used as the control cell line to determine the selectivity index. ATPlite is a luminescence based assay reliant on the conversion of a luciferase substrate to light in the presence of ATP. As a cytotoxic compound will suppress growth and decrease the number of cells, the concentration of ATP will decrease, and less light signal will be detected in the well.
# Assay Protocol Summary: 1,000 cells in 4 uL of media were dispensed into white, solid bottom 1536-well plates using a Multidrop Combi (Thermo Scientific). The Assay plates were incubated for 16 hours at 37 C with 5% CO2 in assay plates, followed by the addition of 23 nL of DMSO or drug dissolved in DMSO. Each compound was assayed in five concentrations (0.092, 0.46, 2.3, 11.5, and 57.5 uM), using the automated Wako 1536 Pin Tool workstation and incubated at 37 C with 5% CO2 48 hours. 4 uL of ATPlite, the ATP monitoring reagent, was then added to the each well of the assay plates using the Multidrop Combi reagent dispenser followed by incubation for 15 minutes at room temperature. The resulting luminescence was measured using the ViewLux plate reader.
# Potency is the fitted concentration of half-maximal effect.
row,Compound,Potency
1,Cc1cc(CN)cc(C)c1NC(=O)c1ccc(-c2cc(Cl)ccc2Cl)o1,inactive
2,O=[N+]([O-])c1ccc(-[n+]2nc(-c3ccccc3)nn2-c2ccc(I)cc2)cc1,11.2 µM (active)
3,Cn1cnc(-c2nccc3c(=O)[nH]c(OCCCC(F)(F)F)nc23)c1,inactive
4,C=CC(=O)Nc1cc(Nc2nccc(-c3cn(C)c4ccccc34)n2)c(OC)cc1N(C)CCN(C)C,35.5 µM (active)
5,CC[C@]1(O)C[C@H]2CN(CCC3C(=Nc4ccccc43)[C@@](C(=O)OC)(c3cc4c(cc3OC)N(C)[C@H]3[C@@](O)(C(N)=O)[C@H](O)[C@]5(CC)C=CCN6CC[C@]43[C@@H]65)C2)C1 (stereo not given in full),inactive
6,CNc1cc(OC)c(C(=O)N[C@@H]2CCN(Cc3ccccc3)[C@@H]2C)cc1Cl,inactive
7,CCC[C@@H](NC(=O)N1C(=O)C(CC)(CC)[C@@H]1Oc1ccc(C(=O)N2CCN(C)CC2)cc1)c1ccc2c(c1)OCO2,inactive
8,CC(=O)N1c2ccc(-c3ccc(C(=O)O)cc3)cc2C(Nc2ccc(Cl)cc2)CC1C (stereo not given),inactive
9,C[N+]1(C)[C@@H]2CC[C@H]1CC(OC(=O)C(O)c1ccccc1)C2 (stereo not given in full),inactive
10,COc1c(N2CC3CCCNC3C2)c(F)cc2c(=O)c(C(=O)O)cn(C3CC3)c12 (stereo not given),inactive
11,CC(=O)N1CCN([C@H]2CCN(C(=O)N(C)[C@H](C)c3cc(C(F)(F)F)cc(C(F)(F)F)c3)[C@@H](c3ccc(F)cc3C)C2)CC1,inactive
12,C=C(C)C(=O)OC1[C@@H]2C(=C)C(=O)O[C@@H]2C[C@@H](C)[C@@H]2C=CC(=O)[C@@]12C (stereo not given in full),inactive
13,CCS(=O)(=O)N(Cc1cccnc1)c1cccc(-c2ccc(C#N)cc2)c1,inactive
14,COCCOCCOc1ccc(C2=N[C@@](C)(C(=O)O)CS2)c(O)c1,inactive
15,CCC(=O)c1cc(-c2ccc(Cl)cc2)n(-c2ccc(S(N)(=O)=O)cc2)c1C,inactive
16,CCOC(=O)c1cccc(CNc2ccc(N(C)C(=O)Nc3ccccc3)cc2)c1,inactive
17,Cc1cc(C)c(NC(=O)N(Cc2ccc3c(c2)Cc2ccccc2-3)C2CCCCCC2)c(C)c1,inactive
18,CCCCn1c(-c2ccccc2)nc(-c2ccccc2)c1CN(Cc1ccc2c(c1)OCO2)Cc1ccc2c(c1)OCO2,inactive
19,C=C1/C(=C/C=C2\CCC[C@]3(C)[C@@H]([C@H](C)/C=C/C(=O)C4CC4)CC[C@@H]23)C[C@@H](O)C[C@@H]1O,inactive
20,Nc1ccc(N)c([N+](=O)[O-])c1,inactive

row,Compound,Potency
1,Fc1ccccc1CNCc1ccc(-c2ccnc3[nH]ccc23)cc1,inactive
2,C=C1C(=O)O[C@@H]2C[C@@]3(C)CCC[C@H](C)C3=C[C@H]12,inactive
3,COc1ccccc1NC(=O)Nc1ccc2ccccc2c1,inactive
4,O=C1c2c(O[C@@H]3O[C@H](CO)[C@@H](O)[C@H](O)[C@H]3O)cc(O)cc2OC1(O)Cc1ccc(O)cc1 (stereo not given in full),10 µM (active)
5,O=S(=O)(c1cccc2ccccc12)n1ccc2ccc(N3CCN4CCCC4C3)cc21 (stereo not given),inactive
6,CCCCc1nc(C)c(CC(=S)N(C)C)c(=O)n1Cc1ccc(-c2ccccc2-c2nn[nH]n2)cc1,inactive
7,CC1CCN(c2cc(NC(=O)c3ccccc3)ncn2)CC1,inactive
8,CC[C@H]1OC(=O)[C@H](C)[C@@H](O[C@H]2C[C@@](C)(OC)[C@@H](O)[C@H](C)O2)[C@H](C)[C@@H](O[C@@H]2O[C@H](C)C[C@H](N(C)C)[C@H]2O)[C@](C)(O)C[C@@H](C)/C(=N/OCOCCOC)[C@H](C)[C@@H](O)[C@]1(C)O,inactive
9,C/C=C(/COC(=O)/C(C)=C/C)C(=O)OC/C=C/c1ccc(OC)cc1,inactive
10,COc1ccc2c3ccnc4ccc(=O)n(c2c1)c43,inactive
11,N#CCC(C1CCCC1)n1cc(-c2ncnc3[nH]ccc23)cn1 (stereo not given),inactive
12,CCOP(=O)(Cc1ccc(C(=O)Nc2ccc(Br)cc2C#N)cc1)OCC,inactive
13,CC(C)[C@@H](C)/C=C/[C@@H](C)[C@H]1CC[C@H]2C3=CC=C4C[C@@H](O)CC[C@]4(C)C3=CC[C@]12C,inactive
14,Cc1c(C(=O)NCCCO)cnn1-c1nc(-c2cccc(C(F)(F)F)c2)cs1,inactive
15,CN(Cc1ccc(C(=O)O)cc1)c1ccc(OCc2c(-c3c(Cl)cccc3Cl)noc2C2CC2)nc1C(F)(F)F,inactive
16,CC(C)N(CCCNC(=O)Nc1ccc(C(C)(C)C)cc1)C[C@H]1O[C@@H](n2cc(Br)c3c(N)ncnc32)[C@H](O)[C@@H]1O,inactive
17,CCN(CC)c1ccc(C(=C2C=CC(=[N+](CC)CC)C=C2)c2cc(S(=O)(=O)O)ccc2S(=O)(=O)[O-])cc1,28.2 µM (active)
18,COc1cc2ncnc(Nc3ccc(Oc4ccccc4)cc3)c2cc1OC,31.6 µM (active)
19,O=C(O)c1ccc(O)c2ncc(N3CCCN(CCc4cccc5ccccc45)CC3)cc12,inactive
20,COc1cc(-c2cc(-c3cccc(O)c3)cnc2N)cc(OC)c1OC,inactive
